The values that follow come from PubChem BioAssay.

Active and inactive are the calls of the source.

For assay [1], the system named is Human papillomavirus type 1a protein E7 (residues 44-93). The assay can be described thus: small molecules binding HPV E7 44-93 – biochemical, small-molecule microarray, residues 44-93, 635 nm fluorescence, primary screen (AID 1108).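 Also: E7 fragment applied at 1 µg/mL in TBST for 1 h at 4 C; score combines spot fluorescence with its signal to noise ratio.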 To be noted: fluorescence 635 nm, higher = more signal.
A short description of assay [2]: hepatitis C replication reporter changes, two-sided – Huh7 cells, luciferase reporter, HCV replication inhibitor project, primary screen (AID 1109).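 Also: huh7 hepatoma cells harbouring a luciferase neomycin HCV replicon reporter; luciferase luminescence as measure of HCV replicon replication; test concentration not given here.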 To be noted: Huh7 HCV replicon luciferase reporter, 48 h; higher = more signal. (In general: In a reporter assay the amount or activity of a reporter protein is the signal.)
Assay [3] concerns the target Left-right determination factor 2 (Homo sapiens) (UniProt O00292). As to the kind of experiment: small molecules binding LEFTY2 protein – biochemical, small-molecule microarray, 635 nm fluorescence scan, primary screen (AID 1110). To be noted: higher = more signal.
For assay [4], the target named is Calmodulin-1 (Homo sapiens) (UniProt P0DP23). The assay can be described thus: small molecules binding calmodulin-1 with EGTA – biochemical, small-molecule microarray, Cy5-labelled CALM1, profiling panel (AID 1111).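 Also: labelled calmodulin applied in Tris saline Tween buffer holding calcium plus EGTA and DTT.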 To be noted: Cy5-CALM1 binding fluorescence, higher = more signal.
Assay [5] has the same target. The assay can be described thus: small molecules binding Ca-loaded calmodulin-1 – biochemical, small-molecule microarray, Cy5-labelled CALM1, plus calcium, artefact control for SMM control-protein annotation, profiling panel (AID 1112).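 Also: score merges spot fluorescence with signal to noise from triplicate slides.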 To be noted: Cy5-CALM1 binding fluorescence, higher = more signal.
Assay [6] in a line: probe aWnt5a binding to arrayed compounds – biochemical, biotinylated probe, 635/667 nm fluorescence, primary screen (AID 1113).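 Also: score merges 667 nm fluorescence intensity with signal-to-noise per printed feature.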 To be noted: small-molecule microarray, higher = more signal.
A short description of assay [7]: probe aShh binding to arrayed compounds – biochemical, biotinylated probe, 635/667 nm fluorescence, primary screen (AID 1114).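 Also: probe is biotin-labelled aShh protein from a stem cell growth factor screen; measures binding of labelled protein to compounds printed on the slide; score merges feature fluorescence at 667 nm with signal-to-noise.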 To be noted: small-molecule microarray, higher = more signal.
Assay [8] in a line: probe aNog binding to arrayed compounds – biochemical, biotinylated probe, 635/667 nm fluorescence, primary screen (AID 1115).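 Also: probe is biotinylated aNog protein used at 0.15 µg/mL for 1 h at 4 C; z-score combines 667 nm fluorescence of each spot with its signal to noise.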 To be noted: small-molecule microarray, higher = more signal.
The target of assay [9] is Torsin-1A-interacting protein 1 (Homo sapiens) (UniProt Q5JTV8). The assay can be described thus: compound microarray binding of lysate hLAP1 – cell lysate, small-molecule microarray, COS7 lysate, 635/667 nm fluorescence, primary screen (AID 1116). To be noted: 635 nm fluorescence, higher = more signal.
Torsin-1A-interacting protein 1 (Homo sapiens), sequence (Q5JTV8 whole entry, looked up): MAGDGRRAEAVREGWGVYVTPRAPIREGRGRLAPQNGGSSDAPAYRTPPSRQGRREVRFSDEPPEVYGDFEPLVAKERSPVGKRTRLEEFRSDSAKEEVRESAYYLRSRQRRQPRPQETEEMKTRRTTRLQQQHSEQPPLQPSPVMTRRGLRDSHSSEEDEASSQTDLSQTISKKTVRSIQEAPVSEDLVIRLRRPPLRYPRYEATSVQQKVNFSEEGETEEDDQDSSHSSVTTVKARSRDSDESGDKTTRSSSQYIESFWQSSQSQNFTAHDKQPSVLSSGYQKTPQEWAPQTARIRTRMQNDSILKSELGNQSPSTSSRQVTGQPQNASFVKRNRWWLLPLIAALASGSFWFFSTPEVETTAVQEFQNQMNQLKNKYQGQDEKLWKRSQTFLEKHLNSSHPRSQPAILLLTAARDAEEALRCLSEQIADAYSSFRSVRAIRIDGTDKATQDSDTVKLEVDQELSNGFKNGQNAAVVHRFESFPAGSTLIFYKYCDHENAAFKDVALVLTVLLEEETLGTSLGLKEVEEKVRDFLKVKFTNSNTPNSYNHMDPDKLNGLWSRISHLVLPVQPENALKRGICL
Assay [10] deals with Alpha-bungarotoxin (Bungarus multicinctus) (UniProt P60615). The assay can be described thus: compounds binding labelled alpha-BTX control protein – biochemical, small-molecule microarray, Alexa647 label, 635/667 nm fluorescence, artefact control for SMM control protein annotation, profiling panel (AID 1117). To be noted: alpha-BTX-A647 binding fluorescence, higher = more signal.
Alpha-bungarotoxin (Bungarus multicinctus), sequence (P60615 whole entry, looked up): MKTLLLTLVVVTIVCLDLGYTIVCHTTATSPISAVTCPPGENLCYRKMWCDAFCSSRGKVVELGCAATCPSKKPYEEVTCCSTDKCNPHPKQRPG

A further assay concerns the target Albumin (Bos taurus) (UniProt P02769). The assay can be described thus: compounds binding labelled BSA control protein – biochemical, small-molecule microarray, Alexa647 label, 635/667 nm fluorescence, artefact control for SMM control protein annotation, profiling panel (AID 1118).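 Also: score merges 667 nm emission intensity and signal-to-noise per printed compound spot.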 To be noted: BSA-A647 binding, fluorescence 635 nm, higher = more signal.
Assay [11] can be described thus: probe aXIP binding to arrayed compounds – biochemical, NeuroSMM set, 635/667 nm fluorescence, primary screen (AID 1119).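 Also: probe is the protein aXip251-270 applied at 1 µg/mL to compound-printed slides; binding of probe to printed compounds measured as 667 nm fluorescence plus signal to noise.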 To be noted: small-molecule microarray, higher = more signal, called active from +8 up or from −8 down.
Assay [12] in a line: probe aNOTCH3 binding on compound microarray – biochemical, small-molecule microarray, 635/667 nm fluorescence, primary screen (AID 1120).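 Also: probe is a biotin-tagged antibody raised against NOTCH3 rather than NOTCH3 protein; score merges spot fluorescence near 667 nm with spot signal to noise.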 To be noted: higher = more signal.
Assay [13] is described as follows: probe aNOTCH2 binding on compound microarray – biochemical, small-molecule microarray, 635/667 nm fluorescence, primary screen (AID 1121).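 Also: score merges feature fluorescence read at 667 nm with its signal to noise.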 To be noted: higher = more signal.
Assay [14] has as its target Carbonic anhydrase 2 (Homo sapiens) (UniProt P00918). As to the kind of experiment: compounds binding carbonic anhydrase 2 – biochemical, small-molecule microarray, Alexa647-labelled CAII, profiling panel (AID 1122). To be noted: CAII-A647 binding fluorescence, higher = more signal.
Assay [15] in a line: COS7 lysate on small-molecule microarray, probe aHis, 635 nm (AID 1123).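 Also: z-score combines 667nm fluorescence intensity with signal-to-noise per printed compound spot.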 To be noted: COS7 cell lysate, fluorescence, higher = more signal.
Assay [16] can be described thus: probe aLAP1 signal on lysate-treated microarray – cell lysate, small-molecule microarray, COS7 lysate, primary screen (AID 1124).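 Also: lysate comes from COS7 cells expressing LAP1 and is applied at 0.3 µg/mL; score merges spot fluorescence near 667 nm with signal-to-noise over triplicate slides.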 To be noted: probe aLAP1, fluorescence, higher = more signal.
The subject of a further assay is Sam68 (KHDRBS1). As to the kind of experiment: compounds binding KHDRBS1 protein – biochemical, small-molecule microarray, 635 nm fluorescence, primary screen (AID 1125).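 Also: score merges 667 nm channel intensity with signal to noise over triplicate slides.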 To be noted: higher = more signal.
The test system of assay [17] is Chordin-like protein 2 (CHRDL2). The assay can be described thus: compounds binding chordin-like 2 – biochemical, small-molecule microarray, 635 nm fluorescence, primary screen (AID 1126).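 Also: printed compound slides probed with Chrdl2 protein at 4 µg/mL for 1 h at 4 C; score merges 667 nm emission intensity with signal to noise over three replicate slides.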 To be noted: fluorescence 635 nm, higher = more signal.
For assay [18], the target named is Concanavalin-A (Canavalia ensiformis) (UniProt P02866). As to the kind of experiment: compounds binding concanavalin A lectin – biochemical, small-molecule microarray, Alexa647 label, 635 nm, artefact control for SMM control protein annotation, primary screen (AID 1127).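 Also: z combines 667 nm emission intensity with signal-to-noise across three replicate slides.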 To be noted: ConA-A647 binding fluorescence, higher = more signal.
Concanavalin-A (Canavalia ensiformis), sequence (P02866 whole entry, looked up): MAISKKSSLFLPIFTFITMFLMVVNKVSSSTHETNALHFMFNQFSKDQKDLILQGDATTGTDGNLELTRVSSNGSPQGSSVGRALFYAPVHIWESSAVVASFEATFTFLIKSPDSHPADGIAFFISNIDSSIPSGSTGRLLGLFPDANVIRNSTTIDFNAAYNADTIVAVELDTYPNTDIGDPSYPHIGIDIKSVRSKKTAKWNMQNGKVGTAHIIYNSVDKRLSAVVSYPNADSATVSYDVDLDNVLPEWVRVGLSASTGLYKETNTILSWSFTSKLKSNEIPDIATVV

Albumin (Bos taurus), sequence (P02769 whole entry, looked up): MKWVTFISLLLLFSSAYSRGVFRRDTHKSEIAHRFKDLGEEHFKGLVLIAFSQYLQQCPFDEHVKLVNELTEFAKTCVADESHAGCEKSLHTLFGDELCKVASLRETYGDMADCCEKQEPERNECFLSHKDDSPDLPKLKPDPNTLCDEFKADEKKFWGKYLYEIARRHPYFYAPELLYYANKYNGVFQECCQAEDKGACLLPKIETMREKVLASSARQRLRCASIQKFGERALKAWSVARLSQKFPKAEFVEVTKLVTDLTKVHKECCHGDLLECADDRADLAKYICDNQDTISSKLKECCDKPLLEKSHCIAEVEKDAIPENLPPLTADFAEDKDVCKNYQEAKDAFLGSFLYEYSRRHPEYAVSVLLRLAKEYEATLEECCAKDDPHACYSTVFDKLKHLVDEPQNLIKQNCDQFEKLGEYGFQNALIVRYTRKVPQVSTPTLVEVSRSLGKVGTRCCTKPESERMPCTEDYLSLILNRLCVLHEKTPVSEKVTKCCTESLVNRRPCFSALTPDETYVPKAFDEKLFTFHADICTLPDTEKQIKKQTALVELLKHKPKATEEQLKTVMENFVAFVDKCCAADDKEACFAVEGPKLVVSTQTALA
Left-right determination factor 2 (Homo sapiens), sequence (O00292 whole entry, looked up): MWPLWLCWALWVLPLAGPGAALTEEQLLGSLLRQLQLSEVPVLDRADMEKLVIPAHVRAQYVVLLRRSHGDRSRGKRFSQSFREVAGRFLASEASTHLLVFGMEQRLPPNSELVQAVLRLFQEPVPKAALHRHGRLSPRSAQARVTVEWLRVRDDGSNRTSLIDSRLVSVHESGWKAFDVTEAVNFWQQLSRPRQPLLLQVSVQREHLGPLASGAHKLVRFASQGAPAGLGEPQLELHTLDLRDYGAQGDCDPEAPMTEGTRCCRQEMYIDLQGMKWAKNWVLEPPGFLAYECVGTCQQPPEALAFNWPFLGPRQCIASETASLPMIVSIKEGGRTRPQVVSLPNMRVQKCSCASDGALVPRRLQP

As for `COC(=O)[C@@H]1CC[C@H](C)[C@@H](c2ccc(Br)cc2)N1`, the composite z-score in assay [1] is -1.28; in assay [3] it was 0.0281; in [4] it was -0.0261; in assay [5], 0.394; in assay [6] it was 0.0375; in [7], 0.261. Moreover, the composite z-score in [8] was 0.101; in assay [9], 0.488; in assay [10], 0.234; with Albumin (Bos taurus), -0.109; in [12] it was 0.086; in assay [13], 0.0037. Also, the composite z-score in assay [14] was 0.665; in assay [15], 0.878; in [16] it was -0.243; in the assay with Sam68 (KHDRBS1), -1.39; in assay [17], 0.322; in [18], -0.197. Also, in assay [2], the z-score is -0.178. Further, in [11], the composite Z-score was 1.22 (inactive).
`CC(=O)OC[C@H]1O[C@@H](ON=C(C)CCC(=O)OC[C@H]2O[C@H](C#Cc3ccccc3)C=C[C@@H]2Oc2ccc(C)cc2)[C@H](OC(C)=O)[C@@H](OC(C)=O)[C@@H]1OC(C)=O`: the composite z-score was 1.18 in assay [1]; 0.713 in [3]; 0.49 in assay [4]; -0.304 in assay [5]; -0.0735 in assay [6]; -0.0769 in assay [7]. Besides, the composite z-score in assay [8] is -0.156; in assay [9], 0.415; in assay [10] it was -0.0285; with Albumin (Bos taurus) it was 0.635; in [12], 0.0493; in [13], -0.0714. Besides, the composite z-score came out at 0.273 in assay [14]; 0.989 in assay [15]; 0.0582 in [16]; 1.3 in the assay on Sam68 (KHDRBS1); 0.549 in assay [17]; 0.943 in [18]. The z-score in [2] is -1.2. Further, the composite Z-score in [11] was -0.0164 (inactive).
Consider `C=CC[C@@H]1C=C[C@H](ON=C[C@@H](NS(=O)(=O)c2ccc(C)cc2)[C@H](C)C=CCC(=O)OC)[C@@H](CO)O1`, for which the composite z-score in assay [1] is -0.782; in assay [3], 0.917; in assay [4], -0.83; in assay [5] it was -0.984; in [6], -0.13; in [7], -0.138. Further, the composite z-score was -0.402 in assay [8]; 0.269 in assay [9]; 0.452 in [10]; 0.766 in the assay with Albumin (Bos taurus); 0.0232 in assay [12]; -0.0393 in assay [13]. Also, the composite z-score is -0.277 in [14]; -0.327 in assay [15]; 0.0555 in assay [16]; -0.483 in the assay with Sam68 (KHDRBS1); 0.487 in [17]; -1.58 in assay [18]. In assay [2], the z-score is -0.0493. Moreover, in assay [11], the composite Z-score was 0.819 (inactive).
`O=C1[C@H]2[C@H]3[C@H](O)[C@H](O)CC(=NOC[C@@H](O)COCc4ccco4)[C@@H]3CC[C@H]2C(=O)N1C1CCCCC1`: the composite z-score in assay [1] is 0.814; in assay [3], 0.72; in [4], -0.608; in [5], -1.66; in assay [6], -0.124; in assay [7] it was -0.206. In addition, the composite z-score in assay [8] is -0.5; in assay [9] it was 0.289; in assay [10] it was -0.0636; with Albumin (Bos taurus), 0.0451; in [12], 0.149; in assay [13], -0.251. For the same molecule, the composite z-score in [14] is 0.057; in [15], -0.39; in [16], -0.0177; in the assay on Sam68 (KHDRBS1) it was 0.827; in assay [17], 1.52; in assay [18], -0.421. The z-score in assay [2] was -0.337. The composite Z-score in [11] was -0.415 (inactive).
For the molecule `CC(=O)OC[C@H]1O[C@H](CC=NOC(C)CN2CCCCc3nc(C)c(C)cc32)C=C[C@@H]1OC(C)=O` (stereo not given in full), the composite z-score in assay [1] is 1.11; in assay [3], 1.08; in [4], -0.208; in assay [5], -0.745; in assay [6], 0.0044; in assay [7], -0.179. Moreover, the composite z-score in assay [8] turned out to be 0.0805; in assay [9] it was 0.556; in [10], 0.971; with Albumin (Bos taurus), 0.486; in [12], 0.678; in assay [13] it was 0.0312. In addition, the composite z-score in assay [14] came out at 0.0236; in [15] it was 0.511; in [16] it was 0.333; with Sam68 (KHDRBS1) it was 1.31; in [17], 1.33; in assay [18] it was 0.902. In addition, in assay [2], the z-score is -0.339. Also, in [11], the composite Z-score was -1.11 (inactive).
